# Compound activity deposited in PubChem BioAssay by several laboratories.
# E coli growth-1 = E. coli growth inhibition; Escherichia coli growth, OD600, 23 h; active compounds read low; OD600 absorbance (test concentration not listed); 330,000 compounds, 0.21% hits; AID 1053175;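 active = OD600 absorbance below the run mean of sample wells minus 3.6 SD, in any replicate, cut at about 0.56 in these data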
# Tat export inh = inhibitors of E. coli Tat protein transport. E. coli MC4100 TorA-mCherry Tat export, fluorescence. inhibition, % at 10 µM. 340,000 compounds, 0.036% hits;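 active = mean replicate inhibition at least 50% and at least half of replicates individually reaching 50%; inconclusive = only one of the two criteria met; inactive = neither criterion met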;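 also: exported cargo escapes ClpAP degradation while cytoplasmic cargo is degraded and loses fluorescence; 0% = median of neutral control wells and 100% = median of NaSCN control wells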
# AddAB inh = less growth of phage-infected E. coli with AddAB; E. coli expressing H. pylori AddAB, absorbance growth; inhibition, % at 11.9 µM; 330,000 compounds, 0.29% hits; in the data active = inhibition above about 12%;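 also: 0% = vehicle wells of infected cells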
# E coli growth-2 = counter-screen for AddAB inhibitors: E. coli growth inhibition; inhibition, % at 11.9 µM; 330,000 compounds, 0.27% hits; E. coli V3065 growth, OD600 absorbance, 18 h;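 active = inhibition above the campaign's mean inhibition across all tested compounds plus 3 SD, cut at about 9.9% in these data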;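 also: uninfected addAB+ strain grown without phage in ampicillin broth; 0% = DMSO wells and 100% = ciprofloxacin 0.95 µg/ml wells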
# phage Ecoli inh = E. coli growth loss with phage present. growth absorbance. inhibition, % at 11.9 µM. 360,000 compounds, 0.26% hits. AID 651602; in the data active = inhibition above about 11%
# AddAB conf = confirmation screen: growth loss of phage-infected E. coli expressing H. pylori AddAB; shares compounds with AddAB inh; E. coli V3065 expressing H. pylori AddAB, T4 phage, OD; T4 phage with gene 2 nonsense mutations; inhibition, % at 11.9 µM; 880 compounds, 64% hits;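 active = mean inhibition above a set limit taken from the earlier primary screen, cut at about 13% in these data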;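 also: higher means less bacterial growth since AddAB block lets phage replicate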
# RecBCD counter = counter-screen: growth loss of RecBCD+ E. coli with mutant T4 phage | shares compounds with AddAB inh | E. coli V66 + mutant T4 phage, OD growth | inhibition, % at 11.9 µM | AID 488955 | 880 compounds, 73% hits;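 active = mean inhibition above the mean of solvent-only control wells plus 3 SD, cut at about 4% in these data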;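 also: optical density read after an 18 h incubation at 37 °C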
# Bact viability = reduces bacterial viability, AddAB inhibitor counter-screen | shares compounds with AddAB inh | absorbance (AddAB counterscreen) | inhibition, % at 11.9 µM | 880 compounds, 35% hits | AID 488956; in the data active = inhibition above about 25%
# The depositor's hits bear a star; ? = inconclusive; · = no result given. Compounds with a hit are over-represented: about 0.5% of the library has one in this group of screens.
SMILES,E coli growth-1,Tat export inh,AddAB inh,E coli growth-2,phage Ecoli inh,others
O=C(COC(=O)c1ccccc1NC(=O)c1ccco1)NCC1CCCCC1,0.682,-6.0,97.0*,97.5*,0.0,AddAB conf=-1.7;RecBCD counter=1.6;Bact viability=-0.4
Cc1c(OC(C)C(=O)N[C@H](C(=O)O)c2ccccc2)ccc2c3c(c(=O)oc12)CCCC3 (stereo partly drawn),0.738,-0.7,3.4,-1.2,1.9,
COc1ccc(C2C3C(=O)N(C(C)(C)C)C(=O)C3[C@]3(CC(C)C)C(=O)N(c4cccc(Br)c4)C(=O)N23)cc1 (stereo partly drawn),0.687,·,·,·,·,
CC1(C)OC(=O)C(=NNc2ccccc2)C(=O)O1,·,-2.8,3.0,-3.0,1.2,
COc1cccc(C(=O)Nc2nnc(-c3ccc(Cl)cc3)o2)c1,0.591,-4.3,4.2,-4.1,-4.7,
NNC(=O)c1cccc(Cn2cc(Br)c([N+](=O)[O-])n2)c1,0.637,-3.5,27.2*,23.9*,9.2,AddAB conf=97.1*;RecBCD counter=11.7*;Bact viability=67.0*
Cc1ccc(NC(=O)c2ccc([N+](=O)[O-])o2)cc1C,0.471*,-17.9,26.7*,30.5*,9.6,AddAB conf=97.6*;RecBCD counter=10.9*;Bact viability=31.3*
O=C(Nc1ccc2oc(-c3ccncc3)nc2c1)c1ccc([N+](=O)[O-])o1,0.605,0.4,18.3*,15.5*,3.5,AddAB conf=88.7*;RecBCD counter=8.8*;Bact viability=24.0
CCCNC(=O)c1cccc(Cn2cc(Br)c([N+](=O)[O-])n2)c1,0.678,7.0,15.3*,11.2*,6.1,AddAB conf=30.9*;RecBCD counter=3.4;Bact viability=32.0*
O=C(CCN1C(=O)/C(=C\c2ccccc2)SC1=S)NNC(=O)c1ccccc1O,0.718,11.7,15.6*,9.4,8.0,AddAB conf=3.5;RecBCD counter=5.0*;Bact viability=4.3
CCC(c1nnnn1CS(=O)(=O)c1ccc(C)cc1)N1CCN(c2nc3ccccc3s2)CC1 (stereo not drawn),0.744,5.6,44.2*,31.8*,2.5,AddAB conf=-1.8;RecBCD counter=-0.6;Bact viability=-1.9
Fc1cccc(NC(=S)NCc2ccccc2Cl)c1,0.621,-3.6,19.0*,10.7*,9.4,AddAB conf=32.6*;RecBCD counter=25.8*;Bact viability=33.5*
Cc1c(Cl)cccc1NC(=S)N1CCN(c2ncccn2)CC1,0.685,-8.0,1.2,-2.9,3.2,
O=C1C2C(c3ccc(Cl)cc3)N3C(=O)N(c4cccc(Cl)c4)C(=O)[C@@]3(Cc3ccc(Cl)cc3)C2C(=O)N1C1CCCCC1 (stereo partly drawn),0.711,·,·,·,·,
CCCNC(=O)c1ccc2c(=O)c(O)c(-c3ccc(F)cc3)[nH]c2c1,0.666,-6.1,17.8*,15.4*,·,AddAB conf=10.9;RecBCD counter=13.3*;Bact viability=13.9
CCN1C(=O)C2C(c3ccc(-c4cccc(Cl)c4)c(OC)c3)N3CCCC[C@@]3(C(=O)OC)C2C1=O (stereo partly drawn),0.731,·,·,·,·,
CC1CN(C(C)CO)C(=O)c2cccc(NC(=O)Nc3ccc(C(F)(F)F)cc3)c2OC1CN(C)Cc1ccc(Cl)c(Cl)c1 (stereo not drawn),0.749,·,·,·,·,
CC1CN(C(C)CO)C(=O)c2cc(NC(=O)Cc3ccccc3)ccc2OC1CN(C)C(=O)Nc1ccccc1 (stereo not drawn),0.7,·,·,·,·,
CC(=O)Nc1ccc(S(=O)(=O)N2CCN(C(=O)C(=O)c3cccc(C(F)(F)F)c3)CC2)cc1,·,·,·,·,1.3,
Cc1cc(/C=N/n2c(COc3ccccc3)nc3ccccc3c2=O)c(O)c([N+](=O)[O-])c1,·,2.0,14.7*,13.1*,10.1,AddAB conf=10.4;RecBCD counter=14.2*;Bact viability=8.5
CCC(C)NC(=O)c1cn(CC)c2cc(N3CCN(C(=O)c4ccco4)CC3)c(F)cc2c1=O (stereo not drawn),0.536,-4.0,18.3*,11.5*,-0.4,AddAB conf=96.4*;RecBCD counter=-0.2;Bact viability=24.5
CCCCCCCCC[n+]1cccc2c3ccccc3ccc21,0.492*,-11.7,15.4*,15.5*,·,AddAB conf=9.4;RecBCD counter=6.6*;Bact viability=6.8
Cc1cc(/C=C2\Sc3ccccc3N2C)cc(C)[n+]1CC1CCCO1 (stereo not drawn),0.458*,-16.4,·,·,2.6,
CCCCC1CNC(=O)C(=O)N1CCc1cc(C(F)(F)F)cc(C(F)(F)F)c1 (stereo not drawn),0.703,·,·,·,·,
CC(=O)Oc1cc2cccc(OC(C)=O)c(=O)c2c(OC(C)=O)c1OC(C)=O,0.644,0.1,18.0*,13.7*,·,AddAB conf=25.2*;RecBCD counter=19.4*;Bact viability=14.6
SMILES,E coli growth-1,Tat export inh,AddAB inh,E coli growth-2,phage Ecoli inh,others
CC1CCN(c2ccc(/C=N\Nc3nncn3N)cc2[N+](=O)[O-])CC1,·,-8.9,14.5*,5.1,2.9,AddAB conf=-1.8;RecBCD counter=0.2;Bact viability=-4.9
CCn1cc(C(=O)N[C@@H](C)C(=O)OC)c(=O)c2cc3c(cc21)OCO3,0.0835*,0.5,5.4,7.8,1.4,
CCn1cc(C(=O)Nc2ccccc2)c(=O)c2ccc(C)nc21,0.749,·,4.7,-1.1,·,
Cc1cc(N/N=C/c2ccc([N+](=O)[O-])o2)nc2ccccc12,·,-0.8,49.6*,32.4*,7.1,AddAB conf=43.2*;RecBCD counter=4.9*;Bact viability=12.9
CC[n+]1c(/C=C/c2ccc(OC)c(OC)c2)ccc2ccccc21,0.647,-1.6,2.7,0.2,-0.7,
O=C(Nc1ccccc1)Nc1ncc([N+](=O)[O-])s1,0.362*,21.8,·,·,4.5,
Oc1ccc(/C=N/NC(=S)Nc2cccnc2)c(O)c1,·,2.7,15.9*,10.5*,4.7,AddAB conf=8.0;RecBCD counter=11.1*;Bact viability=15.8
O=C(Nc1nc(-c2cccs2)cs1)c1ccc([N+](=O)[O-])o1,0.515*,-19.3,13.0*,6.5,10.1,AddAB conf=84.9*;RecBCD counter=7.5*;Bact viability=13.0
C=CCNC(=S)N1CCC(C(=O)c2ccc(OC)cc2)CC1,0.701,6.3,2.7,-0.5,2.2,
O=c1[nH]c(=S)ccn1C1OC(CO)C(O)C1O (stereo not drawn),0.764,-3.9,12.4*,4.8,5.2,AddAB conf=1.5;RecBCD counter=3.1;Bact viability=0.8
O=c1[nH]cnc2c1ncn2C1OC(CO)C(O)C1O (stereo not drawn),0.674,0.5,·,·,3.0,
CCC(C)Sc1ccc(C2C3C(=O)N(C)C(=O)C3[C@]3(C(=O)OC)CCCCN23)cc1OC (stereo partly drawn),0.708,·,·,·,·,
Oc1ccc(N=Nc2c(O)ccc3ccccc23)cc1,0.594,-5.4,13.3*,12.8*,3.1,AddAB conf=60.2*;RecBCD counter=3.9;Bact viability=16.8
CCCC(c1nnnn1CS(=O)(=O)c1ccc(C)cc1)N1CCN(c2ccccc2)CC1 (stereo not drawn),0.766,12.8,-0.9,2.6,3.4,
CC1(C)OC2OC(C(O)CON3C(=O)c4ccccc4C3=O)C(O)C2O1 (stereo not drawn),0.644,·,·,·,·,
CC(O)C1CNCCN1CCc1cccc(F)c1 (stereo not drawn),0.647,·,·,·,·,
COc1ccc(CNC(=O)CC2C(=O)N(Cc3ccc(OC)cc3)CC2Cc2ccccc2)cc1 (stereo not drawn),0.634,·,·,·,·,
Cc1cc(O)c(C(C)C)cc1N=Nc1ccccc1C(=O)O,0.661,3.1,-2.0,-0.8,-2.1,
C#CCOCCOCCOCCNc1nc(N2CCN(C(=O)C(C(C)CC)n3cc(C(N)Cc4ccc(O)cc4)nn3)CC2)nc(N2CCN(C(=O)C(C(C)CC)n3cc(C(N)CC(C)C)nn3)CC2)n1 (stereo not drawn),0.645,·,·,·,·,
Cc1ccc(/C=N/NS(=O)(=O)c2ccc([N+](=O)[O-])cc2)o1,·,3.3,3.0,-2.4,3.0,
